The text below walks through data of PubChem BioAssay (NCI).

About 83,000 compounds went through this panel and 20% of them were active in at least one assay; those are over-represented in the sample as a whole.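 Method: cells in 96-well plates; compound added at one concentration; 48 h incubation; percent growth measured; values under 10 scored active.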 Unmarked numbers belong to inactive results. The source made the active and inactive calls.

Some test systems named below: HCT-15 colon; HT29 colon; SNB-75 CNS; SNB-19 CNS; U251 CNS; PC-3 prostate; SK-MEL-5 melanoma; UACC-62 melanoma; LOX IMVI melanoma; SK-MEL-28 melanoma; SK-MEL-2 melanoma; EKVX NSCLC; SN12C renal; UO-31 renal; TK-10 renal; ACHN renal; CAKI-1 renal; A498 renal; CCRF-CEM leukemia; MOLT-4 leukemia.
Assay in all cases: NCI-60 one-dose screen, 48 h (100 = growth as untreated, 0 = no growth, -100 = all killed)
Holding throughout (conditions): 10 µM unless noted

Take `COc1ccc(OC)c(Nc2nnc(-c3cc(OC)c(OC)c(OC)c3)o2)c1`: the growth in the test on HCT-15 colon was 99%; in the test with HT29 colon, 86.8%; in the test with SNB-75 CNS it was 101%; in the test on SNB-19 CNS it was 96.7%; with U251 CNS, 105%; in the test on PC-3 prostate, 98.6%. The growth in the test on SK-MEL-5 melanoma was 93.9%; in the test on UACC-62 melanoma, 87.8%; in the test with LOX IMVI melanoma it was 97.9%; in the test with SK-MEL-28 melanoma, 102%; with SK-MEL-2 melanoma, 99.7%; with EKVX NSCLC, 99.8%. Besides, the growth is 89.5% in the test with SN12C renal; 89.6% with UO-31 renal; 103% in the test with TK-10 renal; 105% in the test with ACHN renal; 100% in the test with CAKI-1 renal; 89.9% in the test with A498 renal. Moreover, the growth was 121% with CCRF-CEM leukemia and 84.1% in the test with MOLT-4 leukemia.

Take `O=C1Nc2ccccc2/C1=N/N1C(=O)CN(CCCl)C1=O`: the growth with HCT-15 colon is 105%; with HT29 colon it was 99.1%; in the test with SNB-75 CNS it was 86.8%; with SNB-19 CNS, 97.1%; in the test on U251 CNS, 102%; in the test on PC-3 prostate, 99%. The growth with SK-MEL-5 melanoma was 97.5%; in the test on UACC-62 melanoma it was 90.5%; with LOX IMVI melanoma, 100%; in the test on SK-MEL-28 melanoma it was 111%; in the test with SK-MEL-2 melanoma it was 103%; with EKVX NSCLC, 102%. Besides, the growth with SN12C renal was 94.2%; in the test with UO-31 renal it was 86%; in the test on TK-10 renal, 102%; in the test with ACHN renal it was 107%; with CAKI-1 renal, 89.1%; in the test with A498 renal, 95.6%. The growth in the test with CCRF-CEM leukemia is 99.3%; in the test with MOLT-4 leukemia, 99.9%.

As to `CCN(CC)CCN1C(=O)c2c(c3c4ccccc4[nH]c3c3ccc4ccccc4c23)C1=O`, the growth in the test on HCT-15 colon is -74.4% (active); with HT29 colon it was -45.5% (active); in the test on SNB-75 CNS, 76.1%; in the test on SNB-19 CNS, 84.9%; with U251 CNS, -89.3% (active); in the test on PC-3 prostate it was -74.6% (active). The growth in the test on SK-MEL-5 melanoma is -23% (active); in the test with UACC-62 melanoma, 76.8%; in the test with LOX IMVI melanoma it was -88.3% (active); in the test with SK-MEL-28 melanoma, 0.268% (active); in the test with SK-MEL-2 melanoma it was 97.7%; with EKVX NSCLC, 18.6%. Besides, the growth in the test on SN12C renal is -89.2% (active); in the test on UO-31 renal it was 14.3%; with TK-10 renal, -86.2% (active); in the test with ACHN renal, 36.6%; in the test on CAKI-1 renal it was 50.7%; in the test on A498 renal, 35.1%. For the same compound, the growth is -8.15% (active) in the test on CCRF-CEM leukemia and -29.5% (active) with MOLT-4 leukemia.

For `COc1cc(Cc2cc(-c3ccccc3)nn(Cc3ccccc3)c2=O)cc(OC)c1OC`, the growth was 29.1% in the test with HCT-15 colon; 32.2% in the test on HT29 colon; 61% in the test on SNB-75 CNS; 51.7% in the test on SNB-19 CNS; 32.9% with U251 CNS; 22.7% in the test on PC-3 prostate. Further, the growth in the test on SK-MEL-5 melanoma is 40.2%; with UACC-62 melanoma, 37.7%; in the test on LOX IMVI melanoma it was 43.7%; in the test with SK-MEL-28 melanoma, 56.2%; in the test on SK-MEL-2 melanoma it was 38.4%; in the test with EKVX NSCLC it was 14.7%. Further, the growth with SN12C renal is 40.9%; with UO-31 renal, 21.6%; in the test on TK-10 renal, 45.2%; in the test on ACHN renal it was 27.9%; in the test on CAKI-1 renal, 44.4%; in the test on A498 renal, 51.1%. The growth in the test with CCRF-CEM leukemia is 34.8%; in the test on MOLT-4 leukemia, 5.01% (active).

Regarding `Cc1ccc(OCCOCCOCCOc2ccc(C)n(O)c2=S)c(=S)n1O`, the growth with HCT-15 colon is 35.8%; with HT29 colon, 30%; in the test on SNB-75 CNS, 59.2%; in the test with SNB-19 CNS it was 33.8%; in the test with U251 CNS it was 31.1%; with PC-3 prostate it was 34.7%. In addition, the growth in the test on SK-MEL-5 melanoma was 58.3%; in the test on UACC-62 melanoma, 15.6%; with LOX IMVI melanoma, 30.5%; in the test with SK-MEL-28 melanoma, 48.8%; with SK-MEL-2 melanoma it was 57%; with EKVX NSCLC, 24.9%. For the same compound, the growth is 28.7% in the test with SN12C renal; 42% with UO-31 renal; 64% in the test on TK-10 renal; 44.6% in the test with ACHN renal; 31.7% in the test with CAKI-1 renal; 52.5% in the test with A498 renal. For the same compound, the growth is 11.2% in the test with CCRF-CEM leukemia and 10.7% in the test on MOLT-4 leukemia.

Regarding `COc1ccc(NC(=O)c2ccc(Nc3ncnc4c3cnn4-c3cccc(F)c3)cc2)cc1`, the growth in the test with HCT-15 colon is 102%; with HT29 colon it was 104%; in the test with SNB-75 CNS, 93.9%; with SNB-19 CNS, 94.7%; with U251 CNS, 103%; with PC-3 prostate it was 96.3%. Further, the growth in the test with SK-MEL-5 melanoma was 98.4%; in the test on UACC-62 melanoma, 94.8%; with LOX IMVI melanoma, 96%; with SK-MEL-28 melanoma, 113%; in the test on SK-MEL-2 melanoma it was 104%; with EKVX NSCLC it was 101%. The growth in the test with SN12C renal was 95.7%; in the test on UO-31 renal it was 88.6%; in the test on TK-10 renal, 103%; with ACHN renal, 99.6%; in the test with CAKI-1 renal, 90.8%; in the test with A498 renal, 57.3%. For the same compound, the growth in the test on CCRF-CEM leukemia was 97.2%; with MOLT-4 leukemia, 100%.

`COc1c2c(cc3c1C(=O)N[C@@H]1[C@@H](O)[C@@H](O)[C@H](O)C[C@@H]31)OCCO2`: the growth was 102% in the test on HCT-15 colon; 106% in the test with HT29 colon; 99.3% with SNB-75 CNS; 102% in the test with SNB-19 CNS; 100% in the test on U251 CNS; 97.7% in the test with PC-3 prostate. Besides, the growth is 99.1% in the test on SK-MEL-5 melanoma; 96.7% in the test on UACC-62 melanoma; 101% with LOX IMVI melanoma; 106% in the test on SK-MEL-28 melanoma; 100% with SK-MEL-2 melanoma; 98.2% in the test on EKVX NSCLC. For the same compound, the growth in the test with SN12C renal was 103%; in the test with UO-31 renal it was 86.4%; in the test with TK-10 renal, 95.7%; in the test with ACHN renal, 103%; in the test with CAKI-1 renal, 94%; in the test with A498 renal, 104%. Besides, the results for the growth in the test on CCRF-CEM leukemia and with MOLT-4 leukemia were 105% and 99.6%, respectively.

Regarding `COc1ccc(Nc2ncc(I)c(NCCCNC(=O)C3CCC3)n2)cc1`, the growth was -18.8% (active) with HCT-15 colon; 12.5% in the test with HT29 colon; 39.4% with SNB-75 CNS; 24.5% with SNB-19 CNS; 2.43% (active) with U251 CNS; 23.8% with PC-3 prostate. Moreover, the growth is 23.3% in the test with SK-MEL-5 melanoma; 22.9% in the test on UACC-62 melanoma; -11.3% (active) in the test with LOX IMVI melanoma; 43.4% with SK-MEL-28 melanoma; 35.5% in the test with SK-MEL-2 melanoma; 21.9% with EKVX NSCLC. Moreover, the growth in the test with SN12C renal was 19.8%; in the test with UO-31 renal, -94.1% (active); with TK-10 renal it was -14.5% (active); in the test with ACHN renal, -21% (active); in the test on CAKI-1 renal it was 0.394% (active); in the test on A498 renal it was -51.4% (active). The growth in the test on CCRF-CEM leukemia is 2.24% (active); in the test with MOLT-4 leukemia it was 10.5%.
